In PubChem BioAssay (NCATS) one finds Potency, max response and outcome data, which are given here for five compounds.

The nature of experiment [1]: Primary qHTS for inhibitors of nuclear receptor binding SET domain protein 2 (NSD2) in an isogenic RCH-ACV NSD2 p.E1099K mutant (9B) (AID 1645876). Further: nearly all actives have a fitted effect of over 70% in size. Further: potency means the concentration at half of the fitted maximal effect.
The target of experiment [2] is Glutathione peroxidase 1 (Homo sapiens) (UniProt P07203). Nature of the experiment: Primary qHTS Assay for Inhibitors of Recombinant Selenoprotein Glutathione Peroxidase 1 (GPX1) (AID 1845191). Further: nearly all actives have a fitted effect of over 65% in size. The essentials:
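Recombinant GPX1 (10 nM final) was preincubated with compound for 30 min at room temperature, then reacted with 1 mM GSH, 0.5 mM CHP, 0.5 mM NADPH and 100 nM glutathione reductase; NADPH fluorescence (340/450 nm) was read at 0 and 15 min.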

The target in experiment [3] is Phospholipid hydroperoxide glutathione peroxidase GPX4 (Homo sapiens) (UniProt P36969). Nature of the experiment: Primary qHTS Assay for Inhibitors of Recombinant Selenoprotein Glutathione Peroxidase 4 (GPX4) (AID 1845192). Further: on the % scale 0 is the no-effect control and ±100 the full control effect; nearly all actives have a fitted effect of over 65% in size. The essentials: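 GR-coupled readout: 100 nM GR, 1 mM GSH, 0.5 mM NADPH; NADPH fluorescence (ex 340/em 450 nm) read at t=0 and after 15 min RT. GPX4 200 nM, preincubated 30 min with compound; substrate 0.5 mM CHP.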
Phospholipid hydroperoxide glutathione peroxidase GPX4 (Homo sapiens), sequence (P36969 whole entry, looked up): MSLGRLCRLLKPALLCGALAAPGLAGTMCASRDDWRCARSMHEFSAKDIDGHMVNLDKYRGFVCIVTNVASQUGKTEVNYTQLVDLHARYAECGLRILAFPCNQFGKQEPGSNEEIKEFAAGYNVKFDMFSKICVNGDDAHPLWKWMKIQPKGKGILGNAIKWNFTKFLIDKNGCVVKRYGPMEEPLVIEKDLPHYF

Experiment [4] can be described thus: Primary fluorescence-based thiol-reactive (MSTI) qHTS assay for identification of artifact compounds. (AID 1845221). Further: nearly all actives have a fitted effect of over 65% in size. Further: potency means the concentration at half of the fitted maximal effect. In outline: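 Probe: MSTI 4 uM, PBS pH 7.4, 2% DMSO. Incubation 1 h, RT, light-protected. Readout fluorescence 525/598 nm.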
(In qHTS, concentration-response curves come from the screen itself.)

Experiment [5] has as its system Nanoluciferase (engineered Oplophorus gracilirostris luciferase). Briefly: Primary Nanoluciferase (NLuc) qHTS assay for identification of artifact compounds. (AID 1845222).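 Further: 0% = DMSO and -100% = no enzyme.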 The essentials: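 Luminescence read-out of secreted NLuc in S16 cell conditioned medium (1:55); compounds tested with 15 min RT preincubation, then Nano-Glo substrate 1:100, 5 min. % inhibition vs no-enzyme and DMSO controls, 4-parameter Hill fit.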

The test system of the next experiment is CRL-7250. Briefly: Cytotoxic Profiling of Annotated Libraries Using Quantitative High-Throughput Screening (AID 1296008). Further: nearly all actives have a fitted effect of over 60% in size. Further: potency means the concentration at half of the fitted maximal effect. On max response: on the % scale 0 is the no-effect control and ±100 the full control effect. The following applies: Five cell lines viability, CellTiter-Glo ATP luminescence, 48-72 h; max response: hits give low values. The essentials:
(§1)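 Compounds were pin-transferred onto cells and incubated 48 or 72 hr at 37 degree Celsius, 95% humidity. CellTiter-Glo was added, plates sat 10 min at room temperature, then ATP-coupled luminescence was imaged as the viability read-out.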

The test system of a further experiment is HEK293. The description is as above. To be noted: Five cell lines viability, CellTiter-Glo ATP luminescence, 48-72 h; max response: hits give low values. The essentials:
as §1
On the technique in general: ATP-based viability assays read luminescence as a measure of living cells.

The subject of the next experiment is HaCat. The experiment is described as above. The following applies: Five cell lines viability, CellTiter-Glo ATP luminescence, 48-72 h; max response: hits give low values. The essentials: as §1
For another experiment, the system named is NIH3T3. Described as above. To be noted: Five cell lines viability, CellTiter-Glo ATP luminescence, 48-72 h; max response: hits give low values. In outline:
as §1

In the next experiment the test system is C33A. Nature of the experiment: Primary qHTS to identify gynecologic anti-cancer compounds using libraries of approved drugs and bioactive compounds (AID 1345084). Further: nearly all actives have a fitted effect of over 55% in size. Further: potency means the concentration at half of the fitted maximal effect. The following applies: Gynecologic cancer cell panel viability, ATPlite luminescence, 48 h; series mostly up to 57.5 µM. The essentials: (§2)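 Cell viability after 48 h drug treatment, ATPlite luminescence readout; five doses.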

For a further experiment, the system named is CASKI. Described as above. The following applies: Gynecologic cancer cell panel viability, ATPlite luminescence, 48 h; series mostly up to 57.5 µM. In outline: as §2
The subject of a further experiment is Es-2. Described as above. The following applies: Gynecologic cancer cell panel viability, ATPlite luminescence, 48 h; series mostly up to 57.5 µM. The essentials:
as §2

For the next experiment, the system named is Hek293T. The experiment is described as above. The following applies: Gynecologic cancer cell panel viability, ATPlite luminescence, 48 h, control line for the selectivity index; series mostly up to 57.5 µM. The essentials: as §2
The subject of a further experiment is OV90. The experiment is described as above. The following applies: Gynecologic cancer cell panel viability, ATPlite luminescence, 48 h; series mostly up to 57.5 µM. In outline: as §2
In another experiment the test system is PA-1. The description is as above. To be noted: Gynecologic cancer cell panel viability, ATPlite luminescence, 48 h; series mostly up to 57.5 µM. In outline: as §2
For another experiment, the system named is Tov-21-G. The description is as above. To be noted: Gynecologic cancer cell panel viability, ATPlite luminescence, 48 h; series mostly up to 57.5 µM. In outline: as §2
The next experiment deals with Tov112D. The description is as above. The following applies: Gynecologic cancer cell panel viability, ATPlite luminescence, 48 h; series mostly up to 57.5 µM. In outline:
as §2

The subject of experiment [6] is Zika virus NS2B-NS3 protease (linked construct). Briefly: Primary screen NINDS Rhodamine qHTS for Zika virus inhibitors (AID 1347160). Further: on the % scale 0 is the no-effect control and ±100 the full control effect; nearly all actives have a fitted effect of over 55% in size. The essentials:
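Percent inhibition, normalized to uninhibited and enzyme-free controls, is fitted to a 4-parameter Hill equation. Fluorescence change comes from a 15-min cleavage of 1.5 microM bis-peptide Rhodamine110 substrate by 25 nM linked NS2B-NS3 at room temperature.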

In experiment [7] the target is Calcium and integrin-binding protein 1 (Homo sapiens) (UniProt Q99828). Briefly: Primary qHTS for Identification of Calcium Integrin Binding Protein 1 (CIB1) Competitor (AID 1508620).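 Further: GST tagged CIB1 binding a fluorescein labelled alphaIIb integrin peptide tracer; top concentration of the series differs between compounds; on the % scale 0 is the no-effect control and ±100 the full control effect.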 The essentials:
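Fluorescence polarization competition: CIB1-GST (1 uM final) preincubated with compound 15 min at room temperature, then FITC-labeled alphaIIb peptide (100 nM final) added for another 15 min. Polarization read at Ex 480/Em 540.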

Experiment [8] addresses Luciferin 4-monooxygenase (Photinus pyralis) (UniProt P08659). Briefly: Primary firefly luciferase (FLuc) qHTS assay for identification of artifact compounds. (AID 1845220).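 Further: plate controls were DMSO vehicle for no effect and no enzyme for full effect; nearly all actives have a fitted effect of over 60% in size.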 To be noted: outcome: dose series up to 54.1 µM unless noted. The essentials: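 qHTS, 15 min compound preincubation with substrate (10 uM luciferin, 10 uM ATP) at RT, then 10 nM FLuc; 5 min; luminescence; % inhibition vs no-enzyme/DMSO controls, 4-parameter Hill fit.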

Structures are written as SMILES. Unmarked numbers belong to inactive results. Results filed as inconclusive are left out. Activity calls are given as the source filed them. The call rests on the fitted dose curve; in most records, active means well fitted curve in the direction sought with a large enough effect; inconclusive means small, poorly fitted or top-dose-only effect, or another doubt; inactive means no such curve, though single readings can be large; an effect the other way counts as inactive or inconclusive.

Glutathione peroxidase 1 (Homo sapiens), sequence (P07203 whole entry, looked up): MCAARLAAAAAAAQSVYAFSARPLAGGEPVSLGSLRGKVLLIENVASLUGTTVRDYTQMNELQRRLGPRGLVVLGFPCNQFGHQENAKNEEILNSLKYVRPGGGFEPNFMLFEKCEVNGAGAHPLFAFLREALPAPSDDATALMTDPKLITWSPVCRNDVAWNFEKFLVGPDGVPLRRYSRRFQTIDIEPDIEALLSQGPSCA
Calcium and integrin-binding protein 1 (Homo sapiens), sequence (Q99828 whole entry, looked up): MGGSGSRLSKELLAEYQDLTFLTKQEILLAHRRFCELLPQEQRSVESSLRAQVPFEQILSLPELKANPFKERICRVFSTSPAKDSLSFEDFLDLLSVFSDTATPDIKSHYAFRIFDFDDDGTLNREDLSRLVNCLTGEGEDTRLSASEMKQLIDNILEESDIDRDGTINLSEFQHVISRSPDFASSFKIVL

`CO[C@@H]1[C@H](O)[C@@H](O[C@@H]2C[C@H]3CC[C@@H]4C(CC[C@]5(C)[C@@H](C6=CC(=O)OC6)CC[C@]45O)[C@@]3(C)[C@H](O)C2)O[C@H](C)[C@@H]1O` (stereo not given in full): the Potency was 89.3 nM (active) in [1]; 112 nM (active) in the experiment with CRL-7250; 224 nM (active) in the experiment on HEK293; 1780 nM (active) in the experiment with HaCat; 199 nM (active) in the experiment on C33A; 1260 nM (active) in the experiment with CASKI. Besides, the Potency with Es-2 is 178 nM (active); in the experiment on Hek293T it was 224 nM (active); in the experiment on OV90 it was 1000 nM (active); with PA-1, 199 nM (active); in the experiment on Tov-21-G it was 178 nM (active); in the experiment with Tov112D, 89.1 nM (active). For the same compound, the Potency entry in experiment [2], in experiment [3], in [4] and in experiment [5] was “inactive” in each case. Besides, the max response with NIH3T3 is 3.09%.

Take `COc1ccc2c3c4n(c2c1)[C@@H](C=C(C)C)OOC(C)(C)C[C@@H]4N1C(=O)[C@@H]2CCCN2C(=O)[C@]1(O)[C@H]3OCC=C(C)C`: the Potency entry in [6], in experiment [7], in experiment [1], in experiment [2], in experiment [3] and in experiment [4] was “inactive” in each case. Besides, the Potency entry (in experiment [5]; with C33A; in the experiment with CASKI; with Es-2; with Hek293T; in the experiment with OV90) was “inactive” each time. Moreover, the Potency result in the experiment with PA-1, with Tov-21-G and with Tov112D was “inactive” in each case. The result (in [8]; in the experiment with CRL-7250) was inactive. Further, the max response is -3.84% with HEK293, -11% in the experiment on HaCat and 0.42% with NIH3T3.

As to `C[C@]12CCC(=O)C=C1CC[C@@H]1[C@@H]2[C@@H](O)C[C@]2(C)C(=O)CC[C@@H]12`, the Potency entry in experiment [6], in [7], in [1], in [2], in experiment [3] and in experiment [4] was “inactive” throughout. Moreover, the Potency entry (in experiment [5]; in the experiment on C33A; in the experiment with CASKI; in the experiment on Es-2; in the experiment with Hek293T; in the experiment with OV90) was “inactive” throughout. The Potency result with PA-1, in the experiment with Tov-21-G and in the experiment with Tov112D was “inactive” each time. The compound was called inactive (in [8]; in the experiment on CRL-7250). For the same compound, the max response in the experiment on HEK293 is -2.71%; in the experiment on HaCat it was -8.66%; in the experiment with NIH3T3, 2.17%.

In the case of `COc1ccsc1CNCC[C@@]1(c2ccccn2)CCOC2(CCCC2)C1`, the Potency result in [6], in experiment [7], in [1], in experiment [2], in experiment [3] and in [4] was “inactive” in each case. In addition, the Potency result (in experiment [5]; with C33A; in the experiment on CASKI; in the experiment on Es-2; in the experiment on Hek293T; in the experiment on OV90) was “inactive” each time. Further, the Potency entry in the experiment on PA-1, with Tov-21-G and in the experiment with Tov112D was “inactive” in each case. The max response in the experiment on CRL-7250 is -5.82%; in the experiment on HEK293 it was -0.102%; in the experiment on HaCat, -8.27%; with NIH3T3, -1.76%.

As to `CC1=CC2(O)/C=C/C(C)(O)C(O)C(O)/C=C/C(=O)OC23C(=O)NC(CC(C)C)C3C1C` (stereo not given), the Potency result (in experiment [7]; in [1]; in [2]; in experiment [3]; in experiment [5]; in the experiment on C33A) was “inactive” in each case. Also, the Potency result with CASKI, in the experiment on Es-2, in the experiment with Hek293T, in the experiment with OV90, in the experiment on PA-1 and in the experiment on Tov-21-G was “inactive” throughout. Further, the Potency entry in the experiment on Tov112D was “inactive”. The result (in [8]; with HaCat) was inactive. For the same compound, the Potency in [4] was 10300 nM (active). For the same compound, the max response in the experiment with CRL-7250 is -1.26%; in the experiment with HEK293 it was -8.27%; in the experiment on NIH3T3, 0.398%.
